Measured values reported in PubChem BioAssay AID1259421 (Broad Institute, 2018).
Values joined by “and” are separate entries in the source; they are usually repeats but may differ in a detail not shown here. Identical values can stand only once. About 610 (9.5%) of roughly 6,400 compounds were called active. Rule as the data show it: active = activity change below about -70%; inconclusive = no clear call, values can overlap the other calls; inactive = above that. For the sample, actives were picked, then their nearest neighbours and some compounds at random. More than one record can exist for a structure, and the calls need not agree.

Assay: Toxoplasma gondii ME49Luc growth in HeLa cells, luciferase, no IFN-y, primary screen (AID 1259421)
Conditions: T. gondii ME49Luc in HeLa, 72 h, stronger effect = lower value, concentration not given here

| Structure (SMILES) | activity change, negative = inhibition |
| --- | --- |
| FC(F)(F)c1cc(CO[C@H]2CCCN[C@H]2c2ccccc2)cc(C(F)(F)F)c1 | -9.54% (inactive) and -89.9% (active) |
| CS(=O)(=O)Nc1c(O)ccc2c1CCCC2C1=NCCN1 (stereo unspecified) | 15.3% (inactive) and 0.146% (inactive) |
| Cc1cc2ncc(-c3ccccc3)nc2cc1C | 459% (inactive) |
| CN([NH2+][O-])c1cc(O)ccc1O | 11.6% (inactive) |
| O=C(O)CCc1nc2ccccc2[nH]1 | 7.52% (inactive) and 21.6% (inactive) |
| CC1(C)O[C@@H]2CC3C4CCC5=CC(=O)C=C[C@]5(C)[C@@]4(F)[C@@H](O)C[C@]3(C)[C@]2(C(=O)CO)O1 (stereo partly specified) | -0.643% (inactive) |
| CN1C(=O)C[C@@H](C(=O)N[C@@H](Cc2cnc[nH]2)C(=O)N2CCC[C@H]2C(N)=O)NC1=O | -66.5% (inactive) |
| CC(=O)O[C@]1(C(C)=O)CCC2C3C=C(C)C4=CC(=O)CC[C@]4(C)C3CC[C@@]21C (stereo partly specified) | 9.66% (inactive) |
| COc1c(O)cc2c(c1O)[C@H]1O[C@H](CO)[C@@H](O)[C@H](O)[C@@H]1OC2=O | -5.41% (inactive) |
| COc1ccc2c(c1)c(C1=C(c3c[nH]c4ccccc34)C(=O)NC1=O)cn2CCCN(C)C | -36.9% (inactive) |
| Cn1cnc([N+](=O)[O-])c1Sc1ncnc2nc[nH]c12 | -68.2% (inactive) and -74.1% (active) |
| O=C(O)CCc1c(C(=O)O)[nH]c2cc(Cl)cc(Cl)c12 | 12.5% (inactive) |
| CC(C)C[C@H](NC(=O)[C@@H](COC(C)(C)C)NC(=O)[C@H](Cc1ccc(O)cc1)NC(=O)[C@H](CO)NC(=O)[C@H](Cc1c[nH]c2ccccc12)NC(=O)[C@H](Cc1cnc[nH]1)NC(=O)[C@@H]1CCC(=O)N1)C(=O)N[C@@H](CCCN=C(N)N)C(=O)N1CCC[C@H]1C(=O)NNC(N)=O | 8.64% (inactive) |
| COC(=O)N1CCN(Cc2cccc(NC(=O)Nc3ccc(C)nc3)c2F)CC1 | 9.25% (inactive) |
| NCCCC(N)(C(=O)O)C(F)F (stereo unspecified) | 7.14% (inactive) |
| CCN(CC)CC1CCN(c2ncc3ncnc(Nc4ccc(F)c(Cl)c4)c3n2)CC1 | -13.4% (inactive) and 3.34% (inactive) |
| COc1cc2c(cc1OC)[C@@H]1C(=O)c3ccc4c(c3O[C@@H]1CO2)C=CC(C)(C)O4 | -20.6% (inactive) |
| Nc1nc(F)nc2c1ncn2[C@@H]1O[C@H](CO)[C@@H](O)[C@@H]1O | -26.8% (inactive) |
| CS(=O)(=O)c1ccc(-c2nc(-c3ccc(F)cc3)c(-c3ccncc3)[nH]2)cc1 | -5.72% (inactive) |
| O=C(O)c1cc(N(Cc2ccccc2O)Cc2ccccc2O)ccc1O | 2.11% (inactive) |
| Nc1c[n+](N2CCOCC2)no1 | 18.8% (inactive) |
| O=C(O)c1cc(N=Nc2ccc(O)c(C(=O)O)c2)ccc1O | 7.94% (inactive) |
| CC(C)c1c(O)ccc2c1CCC1C(C)(C)CCC[C@]21C (stereo partly specified) | 25.1% (inactive) |
| CS/C(N)=C(C#N)/C(C#N)=C(\N)SC | 1.99% (inactive) and 0.209% (inactive) |
| COc1ccc(Nc2ncnc3ccc(OC)cc23)cc1 | 3.66% (inactive) and 3.52% (inactive) |
| COc1cc([C@@H]2c3cc4c(cc3C(OC3O[C@@H]5COC(C)O[C@H]5[C@H](O)[C@H]3O)C3COC(=O)[C@@H]32)OCO4)cc(OC)c1O (stereo partly specified) | -0.506% (inactive) |

| Structure (SMILES) | activity change, negative = inhibition |
| --- | --- |
| CCN1CCN(Cc2ccc(Nc3ncc(F)c(-c4cc(F)c5nc(C)n(C(C)C)c5c4)n3)nc2)CC1 | -82.7% (active) |
| O=C(c1ccc(Nc2nccc(-c3cc4ccccc4s3)n2)cc1)N1CCC(N2CCCC2)CC1 | -80.6% (active) and -80.3% (active) |
| COc1cc2nccc(Oc3ccc(NC(=O)C4(C(=O)Nc5ccc(F)cc5)CC4)cc3)c2cc1OC | -93.3% (active) |
| Cc1ccc(-c2nn(C(C)(C)C)c3ncnc(N)c23)cc1 | -88.2% (active) and -83% (active) |
| CC(C)(CO)C(O)C(=O)NCCC(=O)NCCSSCCNC(=O)CCNC(=O)C(O)C(C)(C)CO (stereo unspecified) | 0.59% (inactive) |
| O=C1c2cccc(O)c2C(=O)c2c(O)cc(CO)cc21 | -11.5% (inactive) |
| COC(=O)Nc1nc2ccc(Sc3ccccc3)cc2[nH]1 | -42.3% (inactive) and -3.74% (inactive) and -73.8% (active) |
| N[C@@H](CSCC(=O)O)C(=O)O | 14.1% (inactive) |
| Cn1cnnc1Sc1c([N+](=O)[O-])ncn1C | 23.4% (inactive) and 9.93% (inactive) |
| NC(COCc1ccccc1)C(=O)O (stereo unspecified) | 2.58% (inactive) |
| CC(=O)Oc1cc2c(c(C)c1OC(C)=O)CC=C1[C@@]2(C)CC[C@@]2(C)C3C[C@](C)(C(=O)O)CC[C@]3(C)CC[C@]12C (stereo partly specified) | -93.4% (active) |
| CCCN(CCC)C(=O)C(CCC(=O)O)NC(=O)c1ccccc1 (stereo unspecified) | -0.127% (inactive) and 11.8% (inactive) |
| O=S(=O)(O)c1ccc(O)cc1 | 0.395% (inactive) |
| CCCCc1nc2cc(/C=C/C(=O)NO)ccc2n1CCN(CC)CC | -75.3% (active) and -94% (active) |
| O=c1[nH]cc(F)c(=O)[nH]1 | -79.7% (active) and -73.9% (active) |
| CCCCCCc1ccc(O)cc1O | 10.9% (inactive) |
| NS(=O)(=O)c1cc2c(cc1Cl)NC(CC1CCCC1)NS2(=O)=O (stereo unspecified) | 18.7% (inactive) |
| Cc1cc2nc3c(=O)[nH]c(=O)nc-3n(C)c2cc1C=O | 9.97% (inactive) and 10.7% (inactive) |
| CN(C)C(=N)N=C(N)N | 11% (inactive) and -0.508% (inactive) |
| CC(=O)O[C@H]1CC[C@@]2(C)C(C[C@@H](OC(C)=O)[C@]3(C)C2CC[C@@]2(C)[C@H](c4ccoc4)OC(=O)[C@H]4O[C@]423)C1(C)C (stereo partly specified) | -27.9% (inactive) |
| CC(C)C[C@@H](NC(=O)OCC1c2ccccc2-c2ccccc21)C(=O)O | 145% (inactive) and 359% (inactive) |
| CC(C)(C)Cn1c(N)nc2ccc(-c3[nH]c(C(C)(C)C)nc3-c3ccc(F)cc3)nc21 | -83.7% (active) |
| COc1ccc2oc3ccccc3c(=O)c2c1 | 118% (inactive) |
| CCCCC1C(=O)N(c2ccccc2)N(c2ccccc2)C1=O | 10.6% (inactive) and 30.2% (inactive) and 17.8% (inactive) |
| CCOC(CN1CCN(CC(C)C(=O)c2ccccc2)CC1)c1ccccc1 (stereo unspecified) | 31.9% (inactive) |
